From PubChem BioAssay
The sample as a whole holds a higher share of hits than the screen did.
mcGAS MS inh: blocks mouse cGAS cGAMP production; 130,000 compounds, 0.18% hits; inhibition, % at 12.5 µM; Q8C6L5; recombinant mouse cGAS, cGAMP by RapidFire MS;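 active = inhibition of cGAS enzyme activity at or above 60%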;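 also: enzyme stimulated by 45 bp dsDNA with ATP and GTP substrates; cGAMP share of summed cGAMP plus half ATP and half GTP signals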
Target sequence (Q8C6L5 whole entry, looked up): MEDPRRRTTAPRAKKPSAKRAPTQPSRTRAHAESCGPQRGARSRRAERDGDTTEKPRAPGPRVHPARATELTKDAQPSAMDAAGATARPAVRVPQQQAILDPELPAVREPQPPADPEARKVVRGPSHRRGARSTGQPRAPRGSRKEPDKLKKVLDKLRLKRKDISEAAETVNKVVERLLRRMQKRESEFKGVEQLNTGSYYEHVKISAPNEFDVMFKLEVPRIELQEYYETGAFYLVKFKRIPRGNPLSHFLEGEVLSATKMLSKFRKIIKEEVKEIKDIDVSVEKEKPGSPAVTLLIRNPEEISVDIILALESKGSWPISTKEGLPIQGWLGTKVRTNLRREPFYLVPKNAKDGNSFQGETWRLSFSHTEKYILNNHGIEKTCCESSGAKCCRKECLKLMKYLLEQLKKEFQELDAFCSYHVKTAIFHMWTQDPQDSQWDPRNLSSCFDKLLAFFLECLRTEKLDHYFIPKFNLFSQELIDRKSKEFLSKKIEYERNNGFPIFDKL
Active calls of the source: *; ! = not confirmed by another sample.

SMILES | mcGAS MS inh
COc1cccc2c1C(=O)c1c(O)c3c(c(O)c1C2=O)C[C@@](O)(C(C)=O)C[C@@H]3O[C@H]1C[C@H](N)[C@H](O)[C@H](C)O1 | 91*!
CN1CCN(C2=NC(C(=O)Nc3ccccc3)CC(=O)N2)CC1 (configuration not stated) | 70*
CC(C)=CC(=O)N1C(CC(C)C)SCC1C(=O)O (configuration not stated) | 3
COc1cc(/C=C/c2ccc(O)c(OC)c2)ccc1O | -10
O=S(=O)(Nc1ccc(F)c(F)c1F)c1ccc(Cl)cc1F | 0
CCOC(=O)CN1C(=O)CSC1=CC#N | 82*
O=C(Nc1n[nH]c(=S)s1)c1cccs1 | 76*
S=C(SCc1nc2ccccc2[nH]1)N1CCCC1 | -6
CCC(C)N(Cc1ccc(C)cc1)Cc1nccs1 (configuration not stated) | -16
COc1cc([N+](=O)[O-])ccc1N=Cc1nc(-c2ccccc2F)oc1O | -11
O=[N+]([O-])c1cnn(Cc2nc(-c3ccc(-n4cccc4)cc3)no2)c1 | 11
CCOC(=O)c1c(C)[nH]c(C(=O)COC(=O)C23CC4CC(CC(NC(C)=O)(C4)C2)C3)c1C | 3
N[n+]1cnn(CC(=O)c2ccccc2)c1 | 6
CC(c1ccccc1)n1nccc1N (configuration not stated) | 0
Cc1nc2c(cc(O)c3ccsc32)s1 | -5
CN(CC(=O)N1CCC2(CCNCC2)CC1)Cc1ccncc1 | -8
Cc1cc(-c2ccc(NN=C3C=Cc4c(S(=O)(=O)O)cc(S(=O)(=O)O)c(N)c4C3=O)c(C)c2)ccc1NN=C1C=Cc2c(S(=O)(=O)O)cc(S(=O)(=O)O)c(N)c2C1=O | 95*
O=C1OC(/C=C/c2cccc(Cl)c2Cl)=NC/1=C/c1ccccc1[N+](=O)[O-] | -14
Cc1nccn1C(C)C(=O)NCc1cccnc1Oc1ccc(F)c(F)c1 (configuration not stated) | -13
CN(C)S(=O)(=O)CCNC(=O)Cn1cc2ccccc2n1 | -21
OCc1cn(-c2ccccc2Cl)nn1 | 94*
Cc1scc(CN2CCN(C3CCCCC3)CC2)c1C | -5
Cc1ccc(Cl)c2sc(N(CCN3CCOCC3)C(=O)c3ccc([N+](=O)[O-])cc3)nc12 | -4
Cc1ccc(C)c(OCC(=O)NCCN2CCCC(C(N)=O)C2)c1C (configuration not stated) | -9
Cc1ccc(/C(=C2\OC(=O)c3ccccc32)[N+](=O)[O-])c(C)c1 | 5
SMILES | mcGAS MS inh
CCn1cc(C(=O)O)c(=O)c2cnc(N3CCCC3)nc21 | 78*
CN1CC(=O)N(CC(O)COc2c(Cl)cccc2Cl)C1=O (configuration not stated) | 4
CCCc1nnc2sc(-c3cc(C(C)C)[nH]n3)nn12 | -29
Cc1cccc(CN(C(=O)CCC(C)N2CCN(C)CC2)C(C)C)c1 (configuration not stated) | -2
O=C1CN(c2ccc(C(=O)N3CCCN(c4ncccn4)CC3)cn2)CCN1 | -7
CCc1noc(C(C)N2CCN(S(=O)(=O)c3c(C)c(C)c(C)c(C)c3C)CC2)n1 (configuration not stated) | -3
CC(C)CCc1noc(CN2CCN(C/C=C/c3ccccc3)CC2)n1 | -14
Clc1ccc2c(-n3ccnc3)ccnc2c1 | 67*
Oc1oc(-c2ccccc2Br)nc1C=Nc1ccccc1 | 28
Cc1ccc(S(=O)(=O)Nc2nc3ccccc3nc2-[n+]2ccc(-c3ccncc3)cc2)cc1 | -3
CCCC1CCCC(=C\c2ccc(OC)cc2)/C1=N\OC(=O)NCC (configuration not stated) | -10
CN(C(=O)CSc1nccnc1N1CCN(c2ccccc2)CC1)c1ccc(F)cc1 | -11
CCOC(=O)c1c(NC(=O)c2cc3ccccc3o2)sc(C(N)=O)c1C | -5
C=C(N/N=C1/NC(=O)CS1)c1ccccc1 | -6
CC1(C)Cc2cc(C(=O)O)sc2-c2ccccc21 | 1
CCOc1ccc(C=C2N=C(C(C)(C)C)OC2=O)cc1OC | -12
O=c1cc(-c2cc(O)c(O)c(O)c2)oc2cc(O)cc(O)c12 | 3
O=C(CSCc1ccccc1)c1ccccc1Br | 0
COCCNC(=O)c1cc(N2CCCN(C)CC2)ccn1 | -16
CCCc1nc2nc(C)c([N+](=O)[O-])c(=O)n2[nH]1 | -6
COc1ccc(CCC(=O)N2CCN(Cc3nnc(C4CC4)o3)CC2)cc1 | 94*
